Source: PubChem
uPA generation = blocks generation of uPA at the cell surface; cell surface uPA generation assay, qHTS; Potency, µM (series often up to 38.3 µM), usual class: inhibitors; hit rate 0.31% among 330,000; AID 540303; active means well fitted inhibition curve with a large enough effect; inconclusive means small, poorly fitted or top-dose-only effect; inactive means no such curve, though single readings can be large or run the other way; tested in mouse RAW 264.7 cells; further: nearly all actives have a fitted effect of over 55% in size
TDP1 cell noCPT = qHTS for Inhibitors of human tyrosyl-DNA phosphodiesterase 1 (TDP1): qHTS in cells in absence of CPT; DT40 Tdp1-/- hTDP1 cells, no CPT, ATP luminescence, 48 h; Potency, µM (series often up to 46.2 µM), hits mostly inhibitors; hit rate 15% among 420,000; AID 686978, 2013; further: nearly all actives have a fitted effect of over 55% in size
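Readout: luminescence from CellTiter-Glo after 30 min in the dark at RT. Cells: DT40 Tdp1-/- with stable hTDP1, 400/well. Exposure: compounds alone, ≥48 hr, 37 °C.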
DT40 TDP1 CPT = growth inhibition of DT40 Tdp1-/-;hTDP1 cells with camptothecin (screen for TDP1 inhibitors); hit rate 12% among 420,000; Potency, µM (series often up to 46.2 µM), most hits filed as inhibitors; chicken DT40 Tdp1-/-;hTDP1 cells + 20 nM CPT, ATP luminescence, 48 h; further: nearly all actives have a fitted effect of over 55% in size
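Chicken DT40 Tdp1-/- cells stably complemented with human TDP1 were seeded at 400 cells/well in medium containing 20 nM camptothecin, exposed to pin-transferred compounds, and grown at 37 °C for at least 48 hr. Viability was read as ATP luminescence.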
HT1080-NT tox = kills 2HG-producing HT-1080-NT fibrosarcoma cells; AID 686970; HT-1080-NT fibrosarcoma viability, CellTiter-Glo ATP luminescence, 48 h; hit rate 1.6% among 360,000; Potency, µM (highest dose often 46.1 µM), usual class: cytotoxic;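 further: NT is the 2HG producing partner of a matched IDH1 knockdown line; nearly all actives have a fitted effect of over 55% in size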
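Compounds were tested in concentration-response format on HT-1080-NT cells for 48 hours at 37 degrees C. Cell viability came from CellTiter-Glo luminescence; curves were classified by r2, response magnitude and activity.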
HT1080 IDH1KD tx = kills HT-1080 cells with IDH1 knockdown. HT-1080 IDH1 knockdown viability, ATP luminescence, 48 h. Potency, µM (doses to about 46.1 µM), usual class: cytotoxic. hit rate 2% among 360,000. AID 686971
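Luminescent ATP read-out (CellTiter-Glo, 10 min at room temperature) after 48 h compound exposure at 37 °C gave viability of IDH1-knockdown HT-1080 cells. Activity was normalised to DMSO and cell-free wells, then fitted as concentration-response curves.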
IL1B secr inh = inflammasome signaling inhibition, IL-1 beta readout; hit rate 4.7% among 360,000; activity change, % at 57.5 µM; THP-1 LPS/ATP IL-1B secretion, AlphaLISA, 16 h; active compounds read low; in the data active means activity change below about -50%; inconclusive means mostly about -30% to -49%
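Secreted IL-1B measured by AlphaLISA bead assay after 16 h compound exposure of THP-1 cells; compounds (final up to 57.5 uM) added 1 h before LPS (250 ng/mL) and ATP (1.25 mM) stimulation; lower signal means less secretion.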
A number is an active result; 0 = inactive; ? = inconclusive; - = no result shown; [ ] = another dose, or the depositor's remark. Hits are enriched below; roughly 19% of the tested compounds scored in any of these assays. Unless noted, the call rests on the fitted dose curve; in most records, active means well fitted curve in the direction sought with a large enough effect; inconclusive means small, poorly fitted or top-dose-only effect, or another doubt; inactive means no such curve, though single readings can be large; an effect the other way counts as inactive or inconclusive.

SMILES	uPA generation	TDP1 cell noCPT	DT40 TDP1 CPT	HT1080-NT tox	HT1080 IDH1KD tx	IL1B secr inh
COc1cccc(N(C(=O)CNC(=O)c2ccco2)C(C(=O)NC2CCCC2)c2cccnc2)c1 (stereo not given)	-	0	0	0	0	0
CCOC(=O)C1(Cc2cccc(OC)c2)CCN(Cc2cccc(OCC)c2O)CC1	0	16.4µM	23.1µM	?	0	-89.8
CS(=O)(=O)Nc1ccccc1C(=O)Nc1cccc(Cl)c1	0	23µM	?	?	0[9.24 µM]	0
O=C(C1=C[C@H](c2coc3ccccc3c2=O)C[C@H](OCc2ccc(CO)cc2)O1)N1CCN(Cc2ccc3c(c2)OCO3)CC1	0	7.31µM	7.31µM	0	0	-
CC1=C(C(=O)OCc2ccc3c(c2)OCO3)C(c2ccc(F)cc2)NC(=O)N1 (stereo not given)	0	4.11µM	4.11µM	4.47µM	5.01µM	0
O=c1c2c([nH]c3ccccc13)C(=C1CCCC1)CC2	0	21µM	23µM	0	0	0
CCc1nc2c(OCc3ccc4c(c3)OCO4)cccn2c1N(C=O)Cc1ccccc1	-	?	?	0	0	0
COC(=O)[C@]12CCCCC=C1N(Cc1ccc(Cl)cc1Cl)C(=O)[C@H](CC(=O)NCCCCc1ccccc1)C2	-	?	?	?	?	-51
CC1CCN(C2=C(NS(=O)(=O)c3ccc(Br)cc3)C(=O)c3ccccc3C2=O)CC1	0	18.4µM	?	18.4µM	0	?
O=C(NCc1ccncc1)c1ccc(N2CCCC2)c([N+](=O)[O-])c1	0	18µM	?	0	0	0
CCCN1CCC(Oc2cccc(C(=O)NCCc3ccccc3)c2)CC1	0	0	?	0	0	0
O=C(CNCc1ccccc1Cl)Nc1cc(S(=O)(=O)N2CCOCC2)ccc1Cl	0	?	0	0	0	0
COc1ccc(CN2CCN(Cc3ccc4cc(F)ccc4n3)CC2CCO)c(C)c1C (stereo not given)	0	?	16µM	?	18µM	?
NS(=O)(=O)c1ccc(NC(=O)c2ccc(CNS(=O)(=O)c3cc(C(F)(F)F)ccc3Cl)cc2)cc1	0	?	0	0	0	0
CC1(C)CC(=O)C(C(C2=C(O)CC(C)(C)CC2=O)c2ccc(Br)s2)C(=O)C1 (stereo not given)	0	7.31µM	13µM	0	?	-95.9
Cc1ccccc1S(=O)(=O)N1C[C@H]2CON(C)[C@H]2C[C@H]1c1cccc(Oc2ccccc2)c1	0	18.4µM	?	0	0	0
Cn1nc(-c2ccc(Cl)cc2)c2cc(C(=O)N3CCOCC3)sc21	0	21µM	?	0	0	0
CCCS(=O)(=O)NC(=O)C1(C)CCCN(C(=O)c2ccc3ccccc3n2)C1 (stereo not given)	-	0	0	0	0	0
Cc1c(N=Cc2ccco2)c(=O)n(-c2ccccc2)n1C	0	0	0	0	0	0
CC1(C)OC(=O)C2=C(C[C@@H](C3CCCCC3)O[C@H]2c2ccc(Cl)cc2)O1	-	?	?	0	0	0
O=C(CN(Cc1ccccc1)C(=O)CCl)c1cccc(Br)c1	?	16.4µM	9.2µM	20.6µM	16.4µM	-98.4
O=C(CCc1nc2ccccc2c(=O)[nH]1)Nc1ccccc1N1CCCCC1	-	?	?	0	0	0
CCCCc1nn2c(=O)cc(COC(=O)c3ccccc3NC(=O)c3cccs3)nc2s1	-	0	0	-	-	-
Cc1ccc(S(=O)(=O)CCC(=O)N2CCN(c3nc4c(C)c(Cl)ccc4s3)CC2)cc1	-	3.3µM	2.6µM	-	-	-
O=C(CN(Cc1ccco1)C(=O)c1ccc(F)cc1)Nc1ccccc1Br	0	0	0	0	0	0
Oc1ccc2ccccc2c1CN1CCCCC1	0	0	0	0	0	0
O=C(CSCc1cccc(F)c1)NCc1ccccc1	0	0	0	0	0	0
CC(=O)N1CCc2cc(CNC(=O)Cc3ccc(F)cc3)ccc21	-	0	0	-	-	-
CC12CCC(=O)N1C(C(=O)Nc1nnc(SCc3ccccc3F)s1)CS2 (stereo not given)	0	0	0	0	0	?
Cc1[nH][nH]c(=O)c1C(c1c(C)[nH][nH]c1=O)c1cn(Cc2ccc(Cl)c(Cl)c2)c2ccccc12	0	2.1µM	2.1µM	0	?	-98
